# Test results published in PMC11995724, “Antibiotic target discovery by integrated phenotypic and activity-based profiling of electrophilic fragments” (Cell chemical biology, 2025).
# The campaign covered roughly 3,200 compounds. About 75 (2%) showed an effect of 50% or more. Only a selection was taken, and strong results are over-represented in it overall.
# Tested on: T1, S. aureus MSSA476
# T1 construct: MSSA476
# Design: species or system S. aureus MSSA476 (TSB) or V. cholerae SAD30 (LB); 384-well bacterial growth screen at 25 uM, OD600 relative to DMSO control
# Conditions: relative growth, OD600, TSB; 25 µM; inhibitor
row,Structure (SMILES),% of control remaining
1,"CCc1cc(SC#N)cc(C)c1NC(=O)CCl [4-M04, 2-chloro-N-[4-(cyanosulfanyl)-2-ethyl-6-methylphenyl]acetamide]",101.382%
2,"COc1ccc(C2=NN(C(=O)CCl)C(c3ccc(F)cc3)C2)cc1 (centres unmarked) [4-M20, 2-chloro-1-[5-(4-fluorophenyl)-3-(4-methoxyphenyl)-4,5-dihydro-1H-pyrazol-1-yl]ethan-1-one]",115.102%
3,"O=C(CCl)c1ccc(C(F)(F)F)cc1 [10-B10, 2-chloro-1-[4-(trifluoromethyl)phenyl]ethan-1-one]",135.938%
4,"CCN(Cc1ccccc1)C(=O)CCl [6-O21, N-benzyl-2-chloro-N-ethylacetamide]",79.9024%
5,"Cc1cc(C(=O)CCl)c(C)n1Cc1ccccc1 [10-M14, 1-(1-benzyl-2,5-dimethyl-1H-pyrrol-3-yl)-2-chloroethan-1-one]",143.438%
6,"C=CC(=O)Nc1cc(NC(=O)C2(OC)CCOC2)ccc1F (centres unmarked) [3-D05, N-[4-fluoro-3-(prop-2-enamido)phenyl]-3-methoxyoxolane-3-carboxamide]",96.8219%
7,"N#Cc1cc([N+](=O)[O-])ccc1NC(=O)CCl [4-O09, 2-chloro-N-(2-cyano-4-nitrophenyl)acetamide]",100.619%
8,"c1ccc(CSSCc2ccccc2)cc1 [10-O21, [(benzyldisulfanyl)methyl]benzene]",113.125%
9,"Cc1cc(C(=O)CCl)c(C)n1-c1cccc([N+](=O)[O-])c1 [10-B16, 2-chloro-1-[2,5-dimethyl-1-(3-nitrophenyl)-1H-pyrrol-3-yl]ethan-1-one]",136.563%
10,"CC(C)Oc1ccccc1C=C(C#N)C(=O)Nc1ccc(Cl)cc1 [9-L20, N-(4-chlorophenyl)-2-cyano-3-[2-(propan-2-yloxy)phenyl]prop-2-enamide]",108.464%
11,"C=CC(=O)N(C)CC(=O)Nc1ccc(N2C[C@@H](C)O[C@@H](C)C2)cc1 [3-H08, N-[({4-[(2R,6S)-2,6-dimethylmorpholin-4-yl]phenyl}carbamoyl)methyl]-N-methylprop-2-enamide]",117.719%
12,"CC(Cl)C(=O)N(Cc1ccccc1)Cc1ccccc1 (centres unmarked) [5-K19, N,N-dibenzyl-2-chloropropanamide]",103.097%
13,"COc1ccccc1N1C(=O)C=CC1=O [10-O10, 1-(2-methoxyphenyl)-2,5-dihydro-1H-pyrrole-2,5-dione]",118.438%
14,"O=C(CCl)NC(Cc1cccc(O)c1)c1ccccc1 (centres unmarked) [7-N20, 2-chloro-N-[2-(3-hydroxyphenyl)-1-phenylethyl]acetamide]",100.157%
15,"O=C(CCl)NSc1ccc([N+](=O)[O-])cc1 [4-P13, 2-chloro-N-[(4-nitrophenyl)sulfanyl]acetamide]",1.906%
16,"COCCn1c(C)cc(C(=O)CCl)c1C [10-D13, 2-chloro-1-[1-(2-methoxyethyl)-2,5-dimethyl-1H-pyrrol-3-yl]ethan-1-one]",103.125%
17,"CC(NC(=O)C(C#N)=Cc1ccccc1F)c1ccccc1 (centres unmarked) [8-P16, 2-cyano-3-(2-fluorophenyl)-N-(1-phenylethyl)prop-2-enamide]",79.0041%
18,"CCOc1ccccc1NC(=O)C(C)Cl (centres unmarked) [6-M10, 2-chloro-N-(2-ethoxyphenyl)propanamide]",106.195%
19,"CS(=O)(=O)NCCc1ccc(C(=O)CCl)cc1 [10-D06, N-{2-[4-(2-chloroacetyl)phenyl]ethyl}methanesulfonamide]",79.375%
20,"CC(Cl)C(=O)Nc1sc2c(c1C#N)CCCCC2 (centres unmarked) [5-B20, 2-chloro-N-{3-cyano-4H,5H,6H,7H,8H-cyclohepta[b]thiophen-2-yl}propanamide]",104.918%
21,"Cc1cc(C(=O)CCl)c(C)n1-c1ccc(C(C)(C)C)cc1 [10-N20, 1-[1-(4-tert-butylphenyl)-2,5-dimethyl-1H-pyrrol-3-yl]-2-chloroethan-1-one]",101.875%
22,"CC(O)=C(C#N)C(=O)Nc1ccc(-c2ccccc2Cl)c(Cl)c1 [9-L22, 2-cyano-N-{2,2'-dichloro-[1,1'-biphenyl]-4-yl}-3-hydroxybut-2-enamide]",33.2584%
23,"Cc1ccccc1-n1c(C)cc(C(=O)CCl)c1C [10-H20, 2-chloro-1-[2,5-dimethyl-1-(2-methylphenyl)-1H-pyrrol-3-yl]ethan-1-one]",118.75%
24,"CS(=O)(=O)N1CCCc2cc(C(=O)CCl)ccc21 [10-H19, 2-chloro-1-(1-methanesulfonyl-1,2,3,4-tetrahydroquinolin-6-yl)ethan-1-one]",1.5625%

row,Structure (SMILES),% of control remaining
1,"CS(=O)(=O)N1CCc2cc(C(=O)CCl)ccc21 [10-B19, 2-chloro-1-(1-methanesulfonyl-2,3-dihydro-1H-indol-5-yl)ethan-1-one]",0.3125%
2,"N#CC(=Cc1ccccc1)C(=O)NC1CCCCCCC1 [8-G17, 2-cyano-N-cyclooctyl-3-phenylprop-2-enamide]",98.9212%
3,"CC1(C)C(=O)Nc2ccc(C(=O)CCl)cc21 [10-N21, 5-(2-chloroacetyl)-3,3-dimethyl-2,3-dihydro-1H-indol-2-one]",40.3125%
4,"Cc1cccc(-n2c(C)cc(C(=O)CCl)c2C)c1 [10-A22, 2-chloro-1-[2,5-dimethyl-1-(3-methylphenyl)-1H-pyrrol-3-yl]ethan-1-one]",138.438%
5,"CCC(=O)N1CCc2cc(C(=O)CCl)ccc21 [10-C22, 1-[5-(2-chloroacetyl)-2,3-dihydro-1H-indol-1-yl]propan-1-one]",125.938%
6,"O=C(CCl)N1N=C(c2cccs2)CC1c1ccccc1O (centres unmarked) [4-K20, 2-chloro-1-[5-(2-hydroxyphenyl)-3-(thiophen-2-yl)-4,5-dihydro-1H-pyrazol-1-yl]ethan-1-one]",3.049%
7,"CC(Cl)C(=O)Nc1ccc(S(N)(=O)=O)cc1 (centres unmarked) [6-B06, 2-chloro-N-(4-sulfamoylphenyl)propanamide]",82.2927%
8,"O=C1C=CC(=O)N1c1ccc(F)cc1 [10-M10, 1-(4-fluorophenyl)-2,5-dihydro-1H-pyrrole-2,5-dione]",118.75%
9,"C=CC(=O)NCC1(S(=O)(=O)CC)CC1 [3-O13, N-{[1-(ethanesulfonyl)cyclopropyl]methyl}prop-2-enamide]",91.2495%
10,"N#Cc1c(NC(=O)CCl)oc(-c2cccs2)c1-c1cccs1 [6-I09, 2-chloro-N-[3-cyano-4,5-bis(thiophen-2-yl)furan-2-yl]acetamide]",37.9024%
11,"CC(=O)c1ccc(NC(=O)CCl)cc1 [4-G07, N-(4-acetylphenyl)-2-chloroacetamide]",93.7589%
12,"Cc1cc(C(=O)CCl)c(C)n1-c1ccc(Cl)cc1 [10-H18, 2-chloro-1-[1-(4-chlorophenyl)-2,5-dimethyl-1H-pyrrol-3-yl]ethan-1-one]",-0.625%
13,"Cc1cc(C(=O)CCl)c(C)n1-c1ccccc1 [10-L20, 2-chloro-1-(2,5-dimethyl-1-phenyl-1H-pyrrol-3-yl)ethan-1-one]",127.188%
14,"C=CCNC(=O)C(C#N)=Cc1sccc1C [9-P07, 2-cyano-3-(3-methylthiophen-2-yl)-N-(prop-2-en-1-yl)prop-2-enamide]",115.955%
15,"CCNC(=O)C(C#N)=Cc1ccc(OC(F)F)cc1 [8-E05, 2-cyano-3-[4-(difluoromethoxy)phenyl]-N-ethylprop-2-enamide]",113.527%
16,"C=CC(=O)N1CCc2c(nnn2CCOC)C1 [1-N05, 1-[1-(2-methoxyethyl)-1H,4H,5H,6H,7H-[1,2,3]triazolo[4,5-c]pyridin-5-yl]prop-2-en-1-one]",84.7473%
17,"CC(=O)c1ccccc1NC(=O)C(C)Cl (centres unmarked) [5-O19, N-(2-acetylphenyl)-2-chloropropanamide]",103.825%
18,"O=C1C=CC(=O)N1c1ccccc1Sc1ccccc1 [10-K12, 1-[2-(phenylsulfanyl)phenyl]-2,5-dihydro-1H-pyrrole-2,5-dione]",129.063%
19,"O=C1C=CC(=O)N1c1cc(C(F)(F)F)ccc1Cl [10-G09, 1-[2-chloro-5-(trifluoromethyl)phenyl]-2,5-dihydro-1H-pyrrole-2,5-dione]",133.75%
20,"CN(C)S(=O)(=O)c1ccc(Cl)c(NC(=O)CCl)c1 [6-H12, 2-chloro-N-[2-chloro-5-(dimethylsulfamoyl)phenyl]acetamide]",88.439%
21,"Cc1cc(C(=O)CCl)c(C)n1Cc1ccccc1Cl [10-P16, 2-chloro-1-{1-[(2-chlorophenyl)methyl]-2,5-dimethyl-1H-pyrrol-3-yl}ethan-1-one]",127.813%
22,"C=CC(=O)N1CCC(C(=O)Nc2ccc(CC)cc2)CC1 [3-J12, N-(4-ethylphenyl)-1-(prop-2-enoyl)piperidine-4-carboxamide]",97.5185%
23,"CCCc1ccc(-c2csc(NC(=O)CCl)n2)cc1 [4-C09, 2-chloro-N-[4-(4-propylphenyl)-1,3-thiazol-2-yl]acetamide]",5.717%
